# Assay results: PubChem BioAssay (EPA / NIEHS)
# A structure can be active in one record and inactive in another. Activity calls are given as the source filed them. How the source made its calls: active means hit-call score of the fitted dose curve at least 0.9, where 1 is the maximum; inactive means score below 0.9.
# Assay: ATG_MRE_CIS: Attagene CIS-FACTORIAL HepG2 Assay for human Metal Responsive Element (MRE) (AID 2282954)
# Conditions: HepG2 MRE cis-reporter transcription, Attagene multiplex; actives raise or lower the signal
# Description: ATG_CIS is a cell-based, multiplexed-readout assay that uses HepG2, a human liver cell line, with measurements taken at 24 hours after chemical dosing in a 24-well plate.ATG_MRE_CIS is one of 52 assay component(s) measured or calculated from the ATG_CIS assay. It is designed to make measurements of mRNA induction, a form of inducible reporter, as detected with fluorescence intensity signals by Reverse transcription polymerase chain reaction (RT-PCR) and Capillary electrophoresis technology.Data from the assay component ATG_MRE_CIS was analyzed into 1 assay endpoint. This assay endpoint, ATG_MRE_CIS, was analyzed with bidirectional fitting relative to DMSO as the negative control and baseline of activity. Using a type of inducible reporter, measures of mRNA for gain or loss-of-signal activity can be used to understand the reporter gene at the transcription factor-level as they relate to the gene MTF1. Furthermore, this assay endpoint can be referred to as a primary readout, because this assay has produced multiple assay endpoints where this one serves a reporter gene function. To generalize the intended target to other relatable targets, this assay endpoint is annotated to the dna binding intended target family, where the subfamily is zinc finger.
# Human liver HepG2 cells are transiently transfected with multiple reporter transcription units (MRTUs) in 6-well plates using FuGene 6 reagent (Roche; 3 ml FuGene/1 mg DNA). The MRTU constructs are regulated by a cis-regulating element (promoter). […] A major difference between the CIS and TRANS system is that in CIS activities of endogenous TFs are measured, whereas the TRANS assay evaluates changes in activities of exogenous, chimeric NR-Gal4 proteins. […] At the end of 24 hour incubation, total RNA was isolated using TriZol reagent (Invitrogen). The isolated RNA is then reverse-transcribed using oligo(dT) primer and Mo-MLV reverse transcriptase (Invitrogen) with DNAse I (Ambion) treatment for 30 min. The one-tenth of the produced cDNA was amplified by PCR using Taq DNA polymerase (Invitrogen) and two reporter sequence-specific primers. The PCR products were fluorescently labeled by primer extension with 6-arboxyfluorescein (6-FAM) 5'-labeled reporter sequence-specific primer (2 min at 95 C, 20 s at 68 C and 10 min at 72 C) and these products were digested with 5U of HpaI (New England Biolabs) for 2h at 37 C. The fragments were purified using Qiaquick PCR columns (Qiagen), analyzed on an ABI 3130xL genetic analyzer (Applied Biosystems) with peak positions identified by using a set of X-rhodamine (ROX)-labeled MapMarker1000 molecular weight standards (BioVentures). The raw capillary electrophoresis data was processed using Attagraph software (Attagene).
SMILES,outcome,AC50
CCCCCCCCCCCCOS(=O)(=O)O,inactive,2.2 µM (active)
CCCCN(CCCCO)N=O,inactive,–
CC(c1ccc(O)cc1)c1ccc(O)cc1,–,100 µM (active)
Nc1ncn[nH]1,inactive,–
CN(CCCC(O)c1cccnc1)N=O (stereo not given),inactive,–
CCNc1nc(NCC)nc(SC)n1,inactive,–
C[N+](C)(C)Cc1ccccc1,inactive,–
CCOC(=O)c1ccccc1S(=O)(=O)NC(=O)Nc1nc(Cl)cc(OC)n1,inactive,–
FC(F)OCC(F)(F)C(F)(F)F,inactive,–
CC(c1ccccc1)(c1ccc(O)cc1)c1ccc(O)cc1,–,16.3 µM (active)
O=C(NC(=O)c1c(F)cccc1F)Nc1ccc(Cl)cc1,inactive,–
CCCCN(CCCC)C(=S)[S-].CCCCN(CCCC)C(=S)[S-].[Ni+2],inactive,–
CC(C)=CC1C(C(=O)OCc2cccc(Oc3ccccc3)c2)C1(C)C (stereo not given),inactive,–
Clc1cccc(Cl)c1Cl,inactive,–
O=NN1CCCCCC1,inactive,–
O=CCCl,–,43.2 µM (active)
CCOC(=O)CC(=O)CCl,–,26 µM (active)
OC(c1ccc(Cl)cc1)(c1ccc(Cl)cc1)c1cccnc1,inactive,–
c1ccc(-c2cccc(-c3ccccc3)c2)cc1,inactive,–
CCOC(=O)OC1=C(c2cc(C)ccc2C)C(=O)NC12CCC(OC)CC2 (stereo not given),inactive,–

SMILES,outcome,AC50
C=CC(=O)OCC(COC(=O)C=C)(COC(=O)C=C)COC(=O)C=C,–,8.5 µM (active)
CNC(=O)CSP(=O)(OC)OC,inactive,–
C=CCOC(N)=O,inactive,–
CCOP(=S)(OCC)O/N=C(\C#N)c1ccccc1,inactive,–
O=C1c2ccccc2C(=O)C1C(=O)C(c1ccccc1)c1ccc(Cl)cc1 (stereo not given),–,17.8 µM (active)
CCOP(=S)(OCC)SCS(=O)(=O)C(C)(C)C,inactive,–
CCC(C)(C#N)N=NC(C)(C#N)CC (stereo not given),inactive,–
N#Cc1cccnc1,inactive,–
CN(C)c1ccc(N=O)cc1,inactive,–
C=CCN=C=S,inactive,–
Cc1cc(C(F)(C(F)(F)F)C(F)(F)F)ccc1NC(=O)c1cccc(I)c1C(=O)NC(C)(C)CS(C)(=O)=O,inactive,–
O=[N+]([O-])c1cc([As](=O)(O)O)ccc1O,inactive,–
BrCc1ccc(Br)cc1,inactive,–
N#Cc1ccc(Cl)cc1,inactive,–
Nc1nc(N)nc(Cl)n1,inactive,–
CCOC(=O)C(SP(=S)(OC)OC)c1ccccc1 (stereo not given),–,37.3 µM (active)
CCCSP(=S)(OCC)Oc1ccc(SC)cc1 (stereo not given),inactive,–
CCCCOP(=O)(CCCC)OCCCC,inactive,–
OC(Cc1ccccc1Cl)(Cn1cncn1)C1(Cl)CC1 (stereo not given),–,37.3 µM (active)
